# Source: PubChem (National Center for Advancing Translational Sciences (NCATS))
# Most compounds without a hit are left out; they make up all but 19% or so of the library.
# DT40 TDP1 CPT: DT40-hTDP1 cell growth loss with CPT | chicken DT40 Tdp1-/-;hTDP1 cells + 20 nM CPT, ATP luminescence, 48 h | Potency, µM (titrated, usually from 46.2 µM), usual class: inhibitors | hit rate 12% among 420,000 | AID 686979; note: nearly all actives have a fitted effect of over 55% in size
#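 Chicken DT40 Tdp1-/- cells stably complemented with human TDP1 were seeded at 400 cells/well in medium containing 20 nM camptothecin, exposed to pin-transferred compounds, and grown at 37 °C for at least 48 hr. Viability was read as ATP luminescence.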
# Chronic BCR inh: chronic active BCR signaling inhibition; ABC-DLBCL IkBa-CBG/CBR reporter, luminescence ratio, 4 h; Potency, µM (top dose mostly 46.1 µM), actives largely listed as inhibitors; hit rate 0.05% among 340,000; AID 493014; active = well fitted inhibition curve with a large enough effect in the signal ratio, with a control signal flat, not every such curve was filed as active; inconclusive = small, poorly fitted or top-dose-only effect, or effect the other way, or a change in a side signal; the % refers to the signal ratio
#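 Compounds up to 46 uM were incubated four hours with TMD8 cells whose green CBG68 luciferase is fused to IkappaBalpha; red CBR luminescence normalised the signal, and concentration-effect curves were fitted to fusion, red and ratio data.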
# MCF10A rerep: inducers of DNA re-replication in MCF 10A breast cells; AID 624296; Potency, µM (highest dose often 46.1 µM), usual class: activators; hit rate 2.9% among 350,000; MCF 10A DNA re-replication, Hoechst nuclear intensity, 48 h; note: nearly all actives have a fitted effect of over 50% in size
# IL-1B inflam inh: blocks inflammasome-driven IL-1 beta release | THP-1 LPS/ATP IL-1B secretion, AlphaLISA, 16 h; hits give low values | activity change, % at 57.5 µM | hit rate 4.7% among 360,000 | AID 743279; in the data active = activity change below about -50%; inconclusive = mostly about -30% to -49%
#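 THP-1 cells pretreated 1 hr with compounds (up to 57.5 uM final), then stimulated with LPS (250 ng/mL final) plus ATP (1.25 mM final); secreted IL-1B measured by AlphaLISA after 16 hr, decreased signal indicating inhibition.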
# DT40 TDP1 no CPT: qHTS for Inhibitors of human tyrosyl-DNA phosphodiesterase 1 (TDP1): qHTS in cells in absence of CPT; DT40 Tdp1-/- hTDP1 cells, no CPT, ATP luminescence, 48 h; Potency, µM (highest dose often 46.2 µM), actives largely listed as inhibitors; hit rate 15% among 420,000; AID 686978, 2013; note: nearly all actives have a fitted effect of over 55% in size
#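 Compound effects on proliferation are scored in DT40 Tdp1-/-;hTDP1 cells in the absence of CPT. ATP levels (CellTiter-Glo luminescence) are recorded after a ≥48 hr, 37 °C incubation.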
# SW480 rerep: induces DNA re-replication in SW480 colon adenocarcinoma cells | SW480 DNA re-replication, Hoechst DNA content imaging, 48 h | Potency, µM (titrated, usually from 46.1 µM), most hits filed as activators | hit rate 1.8% among 340,000; note: nearly all actives have a fitted effect of over 55% in size
#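 250 cells/well; 23 nL cpd via pin tool; 48 hr, 37 C, 5% CO2; Hoechst 40 min; imager read of total nuclear intensity, ex 405/em 500-530 nm.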
# A number is an active result; i = inactive; ? = inconclusive; nt = no result given; ! = a repeat was not active; [ ] = another dose, or the depositor's remark. Unless noted, calls come from the whole dose curve; as a rule, active = well fitted curve in the direction sought with a large enough effect; inconclusive = small, poorly fitted or top-dose-only effect, or another doubt; inactive = no such curve, though single readings can be large; an effect the other way counts as inactive or inconclusive.
SMILES,DT40 TDP1 CPT,Chronic BCR inh,MCF10A rerep,IL-1B inflam inh,DT40 TDP1 no CPT,SW480 rerep
COc1ccccc1CNC(=O)COC(=O)C1CCN(S(=O)(=O)c2ccc(C)c(C)c2)CC1,i,i,i,i,i,i
Cc1cc(C)cc(N(C(=O)c2snc(C(N)=O)c2N)C(C(=O)NCC2CCCO2)c2cccs2)c1 (configuration not stated),23.1µM,i,?,?,25.9µM,?
Cc1nn(Cc2ccc(Cl)cc2Cl)c(Cl)c1/C=C/C(=O)OCC(=O)NCC(F)(F)F,i,?,?,i,20.6µM,i
CCSc1nnc(NC(=O)c2ccccn2)s1,5.01µM,?,i,i,3.16µM,?
O=C(NC(=S)Nc1cc(Cl)ccc1N1CCOCC1)c1ccc(-c2cccc(Cl)c2)o1,i,i,i,i,i,i
O=C(c1ccc(S(=O)(=O)Cc2cc(F)ccc2F)c([N+](=O)[O-])c1)N1CCCC1,3.3µM,?,?,-108,2.9µM,i
Cc1ccc(C)c(C(O)c2ncc(-c3ccc(Cl)cc3)[nH]2)c1 (configuration not stated),?,nt,nt,i,?,nt
O=C(NCCCc1ccccc1)c1ccc(CS(=O)Cc2ccc(Cl)cc2)o1 (configuration not stated),i,?,i,i,?,i
CCC(=O)c1ccc(N2CCN(C(=O)c3ccc(F)cc3)CC2)c(F)c1,21µM,i,i,i,10µM,?
C=C(C)c1cccc(C(C)(C)NC(=O)N2CCC(C)CC2)c1,18.4µM,?,i,?,?,i
CCOC(=O)c1cc2sccc2n1CC(=O)O,i,i,i,i,i,i
CCCN(C(=O)Cn1nc(Cc2cccnc2)c2ccccc2c1=O)c1ccc(C(C)C)cc1,23.1µM,nt,nt,nt,25.9µM,nt
CCCCCC(=O)NC(Nc1ccc(S(N)(=O)=O)cc1)C(Cl)(Cl)Cl (configuration not stated),16.4µM,i,i,i,?,i
O=C(Nc1ccc(C(=O)N2CCCC2)cc1)c1cc(F)c(F)cc1Cl,i,nt,nt,?,i,nt
CC1=C(C(N)=O)C(c2cccs2)NC(=O)N1 (configuration not stated),i,i,i,i,i,i
COc1ccccc1-n1c(=O)[nH]c2c(C(N)=O)nc(-c3cccnc3)nc21,?,i,i,i,21µM,i
O=[N+]([O-])c1ccc(COc2ccc(CN3CCOCC3)cc2)cc1,?,nt,i,i,23µM,i
CS(=O)(=O)Nc1ccccc1C(=O)Nc1ccccc1Cl,i,i,?,i,i,i
COc1cccc(C(=O)NCc2ccc(-c3nc4ccccc4s3)cc2)c1,18µM,?,i,i,18µM,i
O=C(CCl)Nc1c2c(nn1-c1ccccc1)CSC2,21µM,?,?,-96,15µM,?
O=C(CSc1ccc2nnc(-c3ccccn3)n2n1)Nc1ccc(F)cc1F,i,i,i,i,?,i
CC(Sc1nc(-c2ccccc2)cc(C(F)(F)F)n1)C(=O)Nc1sc2c(c1C#N)CCC2 (configuration not stated),?,i,i,i,?,i
CC(=O)Nc1cc([N+](=O)[O-])ccc1OCc1ccccc1,?,nt,i,i,?,i
O=C(NCc1cccnc1)c1ccccc1CCc1ccccc1,?,i,i,i,i,i
CCn1c(C)c(C)c2cc(C(=O)NCc3ccc(OC)cc3OC)ccc21,18µM,nt,nt,nt,15µM,nt
SMILES,DT40 TDP1 CPT,Chronic BCR inh,MCF10A rerep,IL-1B inflam inh,DT40 TDP1 no CPT,SW480 rerep
COc1ccc(CNS(=O)(=O)c2ccc(-n3cnnn3)c(C)c2)cc1,?,?,i,i,?,i
CCOc1ccc(NC(=O)C(C)C(Cc2ccc(C)cc2)C(=O)O)cc1 (configuration not stated),i,i,i,i,i,i
CCCC(=O)N1CCN(c2ccc(NC(=O)c3ccc4c(c3)OCCO4)cc2)CC1,i,i,i,i,i,i
O=C(O)c1ccc2c3c(ncnc13)-c1ccccc1C2=O,23.1µM,?,2.31µM,i,23.1µM,?
CCOC(=O)C1CCCN(C(=O)c2cc3ccccc3oc2=O)C1 (configuration not stated),i,i,i,i,i,i
Nc1nc(SCCO)[nH]c(=O)c1NC(=O)c1ccccc1F,i,i,i,i,i,i
COc1ccccc1N(CC(=O)NCc1ccccc1C)S(=O)(=O)c1ccc(C)cc1,?,?,i,i,?,i
Cc1cccc(C)c1NC(=O)CSc1nc(-c2cccs2)cc(C(F)(F)F)n1,15µM,nt,nt,nt,18µM,nt
CC(C)(CO)C(O)C(=O)NCCCO (configuration not stated),i,i,i,i,i,i
CCOCCCNC(=O)c1ccc(CN2CCc3ccccc3C2)cc1,?,nt,nt,i,?,nt
CCc1ccc(CN2CCCC(CCC(=O)N3CCN(c4ccccn4)CC3)C2)o1 (configuration not stated),?,i,i,i,16µM,i
O=C(NNC(=O)c1ccccc1O)c1ccc(NS(=O)(=O)c2ccc(F)c(F)c2)cc1,?,i,i,i,?,?
CC(C)C(NC(=O)COc1ccc2ccccc2c1)C(=O)N/N=C/C=C/c1ccccc1 (configuration not stated),13µM,i,?,i,?,?
CCOC(=O)c1cnc2ccccc2c1Nc1cccc(OC)c1,?,?,nt,nt,16µM,nt
Clc1cccc(Cc2c(-c3ccccc3)nc3c4ccccc4ccn23)c1,?,nt,nt,i,13µM,nt
CCOC(=O)C1=CCC(c2ccccc2Cl)N(S(=O)(=O)c2ccc(C)cc2)C1 (configuration not stated),14.6µM,nt,nt,i,?,nt
CCOC(=O)c1cc(-c2ccccc2)n(CCC(=O)Nc2ccc(C(F)(F)F)cc2)c1C,7.3µM,?,nt,nt,7.3µM,nt
OC(c1ccc(F)c(F)c1)c1nc(-c2ccc(F)c(Cl)c2)cs1 (configuration not stated),?,nt,nt,i,i,nt
O=C1c2ccccc2C(=O)N1CCc1c(-c2ccccc2)[nH]c2ccccc12,?,nt,?,?,15µM,i
CCCOc1ccc(Cc2c(O)nc(SC)[nH]c2=O)cc1,i,i,i,i,i,i
CN(C)c1ccc(C(C[N+](=O)[O-])c2c(N)n(C)c(=O)n(C)c2=O)c(F)c1C#N (configuration not stated),2.3µM,?,3.7µM,-63,2.1µM,?
COc1cc(-c2c(OC)cccc2OC)cc2c1OCCN(C(=O)CCC(=O)c1ccc(F)cc1)C2,i[9.04 µM],nt,nt,nt,i,nt
O=C(N/N=C/c1cc2ccccc2nc1Cl)/C(=C/c1cccs1)NC(=O)c1ccccc1,23.1µM,i,i,i,?,i
CN(C)CCC=C1c2ccccc2C=Cc2ccccc21,?,?,i,?,15µM,?
O=C(c1cccc(F)c1)N1CCC2(CCCN(c3ccc(-c4ccccc4)cc3)C2)CC1,i,nt,nt,nt,?,nt
CCc1nc(Nc2ccc(N3CCN(C(C)=O)CC3)cc2)c2oc3ccccc3c2n1,21µM,?,?,i,13µM,i
C=CC[C@H](CC(=O)N(CCO)Cc1ccccc1)C(=O)N[C@H](COC(=O)[C@@H](CC=C)CC(=O)OC(C)(C)C)Cc1c[nH]c2ccccc12,23µM,?,?,-65,16µM,i
